Results filed as inconclusive are left out. Activity calls are given as the source filed them. The call rests on the fitted dose curve; in most records, active means well fitted inhibition curve with a large enough effect in the polarisation, with a control signal flat (not every such curve was filed as active); inconclusive means small, poorly fitted or top-dose-only effect, or effect the other way, or a change in a side signal; inactive means no such curve, though single readings can be large or run the other way; the % refers to the polarisation.
Molecular target: Menin (Homo sapiens) (UniProt O00255)
Sequence (O00255 whole entry, looked up): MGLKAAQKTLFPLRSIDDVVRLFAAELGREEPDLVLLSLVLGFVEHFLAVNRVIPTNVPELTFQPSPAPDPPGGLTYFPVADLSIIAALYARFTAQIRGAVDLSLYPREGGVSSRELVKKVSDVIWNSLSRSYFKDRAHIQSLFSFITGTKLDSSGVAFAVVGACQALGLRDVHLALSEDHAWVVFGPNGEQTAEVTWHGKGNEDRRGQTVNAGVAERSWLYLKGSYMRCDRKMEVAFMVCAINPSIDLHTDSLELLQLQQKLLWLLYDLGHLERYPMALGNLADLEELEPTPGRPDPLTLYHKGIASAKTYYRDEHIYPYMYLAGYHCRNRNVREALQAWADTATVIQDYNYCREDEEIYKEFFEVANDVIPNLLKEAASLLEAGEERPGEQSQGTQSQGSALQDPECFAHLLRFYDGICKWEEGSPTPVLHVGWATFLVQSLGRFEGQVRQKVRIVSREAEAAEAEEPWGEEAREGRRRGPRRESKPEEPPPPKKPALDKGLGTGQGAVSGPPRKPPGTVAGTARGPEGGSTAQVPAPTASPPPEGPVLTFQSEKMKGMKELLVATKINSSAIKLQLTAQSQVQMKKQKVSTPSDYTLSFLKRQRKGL
Experiment: Confirmation of Inhibitors Targeting the Menin-MLL Interaction in MLL Related Leukemias: Competition With Fluorescein Labeled MLL-derived Peptide
Conditions: Fluorescence polarization, fluorescein-MLL peptide displacement from menin; series mostly up to 100 µM

## OC(c1ccccn1)(c1ccccn1)c1ccccn1
  outcome: inactive

## Cc1nn(-c2ccccc2)c2nc(N)c(C(N)=O)cc12
  outcome: inactive

## CCn1cnc2c1c(=O)n(CC(=O)O)c(=O)n2Cc1ccccc1
  outcome: inactive

## CC(CC(=O)Nc1nc2ccccc2[nH]1)n1ccnc1 (centres undefined)
  outcome: inactive

## COc1ccc(CCNCc2cc(C)n(-c3ccc(OC)cc3)c2C)cc1
  outcome: inactive

## O=C(N/N=C/c1cn(-c2cccs2)nc1-c1ccccc1)c1ccccc1O
  outcome: inactive

## CCOc1ccc(C2Nc3ccc4ccccc4c3-c3c2c(=O)oc2ccccc32)cc1 (centres undefined)
  outcome: inactive

## CCCCn1c(SCC(=O)NCc2ccc(OC)c(C(=O)O)c2)nc2cc(S(N)(=O)=O)ccc21
  outcome: inactive

## COc1ccccc1CC(=O)Nc1ccc(-c2noc(COc3ccc(Br)cc3)n2)cc1
  outcome: inactive

## Clc1ccc(-c2nnc(-c3ccccc3)nc2-c2c[nH]c3ccccc23)cc1
  outcome: inactive

## CC(NC(=O)c1cnc2ccccc2n1)c1ccccc1 (centres undefined)
  outcome: inactive

## O=[N+]([O-])CC(c1ccccc1)P(=O)(c1ccccc1)c1ccccc1 (centres undefined)
  outcome: inactive

## Cc1c(CCOC(=O)CC23CC4CC(CC(C)(C4)C2)C3)sc[n+]1Cc1ccc([N+](=O)[O-])cc1
  outcome: inactive

## COCCn1c(C)c(C)c2c(NCCc3ccccc3)ncnc21
  outcome: inactive

## O=S(=O)(Nc1cccc(-c2cn3cccnc3n2)c1)c1ccccc1
  outcome: inactive

## CCc1oc2ccccc2c1C(=O)c1cc(Br)c(O)c(Br)c1
  outcome: inactive

## CC(=O)N1CCCc2cc(S(=O)(=O)N3CCCC(C(=O)N4CCN(c5ccccc5)CC4)C3)ccc21 (centres undefined)
  outcome: inactive

## CN(C)C(CNc1ncnc2sc3c(c12)CCCCC3)c1ccco1 (centres undefined)
  outcome: inactive

## Cc1nc2oc3c(NCC4CCCO4)ncnc3c2c2c1COC(C)(C)C2 (centres undefined)
  outcome: inactive

## O=C(CCn1nc(-c2ccccc2)ccc1=O)N1CCN(c2ccccn2)CC1
  outcome: inactive

## Cc1ccc(/C=C2\SC(=S)N(CC(=O)Nc3ncc(Cc4ccccc4Cl)s3)C2=O)cc1
  outcome: inactive

## O=C(N/N=C/c1cn(-c2ccccc2)nc1-c1cc2ccccc2o1)c1ccccc1Br
  outcome: inactive

## Cc1ccc(C)n1-c1ccc(N(C)C)cc1
  outcome: inactive

## COc1ccccc1/C=N/n1c(N)c(S(=O)(=O)c2cccs2)c2nc3ccccc3nc21
  outcome: inactive

## Cc1cc2c(c(=O)n1Cc1ccccc1)C1O[C@](c3ccsc3)(Cc3cc(C#N)ccc31)O2
  outcome: inactive

## O=C(CSc1nnc(-c2c[nH]c3ccccc23)o1)c1ccc(-c2ccccc2)cc1
  outcome: inactive

## COc1ccc(S(=O)(=O)Nc2cc(SCC(=O)O)c(O)c3ccccc23)cc1
  outcome: inactive

## CC(=O)Nc1ccc(-c2cc3ccccc3o2)cc1
  outcome: inactive

## CCCCC(=O)NC(=S)Nc1nnn(CCC)n1
  outcome: inactive

## Cc1cc(N2CCOCC2)nc2ccc(Cl)cc12
  outcome: inactive

## CC(=O)N1c2ccccc2C2(O)N=C(C)SC12 (centres undefined)
  outcome: inactive

## CCOc1ccc(CCNC(=O)C(C)N2C(=O)CC(C)(C)Sc3ccccc32)cc1 (centres undefined)
  outcome: inactive

## Cn1c(=O)n(C)c2cc3[nH]cnc3cc21
  outcome: inactive

## O=C(NCC1CCCO1)c1ccc(OC2CCN(C(=O)C3CC3)CC2)cc1 (centres undefined)
  outcome: inactive
